Assay results reported in PubChem BioAssay.
Values without a mark were called inactive. For part of these data: Results with a measured potency or affinity are listed apart. Activity calls are given as the source filed them. Unless noted, how the calls were made is not given here.

Tests used:
[1] = antimalarial activity against Dd2 strain (AID 2302;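 active means growth inhibition above 50% at the single 2 µM test dose, taken to imply half-maximal potency below 2 µM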;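 further: 0% = DMSO untreated growth and 100% = chloroquine plus artemisinin killed control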); conditions: P. falciparum Dd2 in RBCs, LDH growth readout, 72 h; at 2 µM; active compounds read high
[2] = HepG2 cytotoxicity, primary screen, cytotoxicity control for P. falciparum antimalarial project, cell-based, ATP luminescence (AID 2303;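 active means inhibition above 50%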;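 further: 0% = DMSO wells and 100% = digitonin-killed cells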); conditions: HepG2 viability, 24-48 h, at 10 µM, active compounds read high
[3] = molecular target: L-lactate dehydrogenase (Plasmodium falciparum (isolate CDC / Honduras)) (UniProt Q27743); experiment: PfLDH activity inhibition – cell lysate, 3D7 strain, counter-screen for P. falciparum growth inhibition project (AID 2304);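 further: 0% = vehicle and 100% = reference inhibitor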; conditions: P. falciparum 3D7 crude extract, LDH APAD/NBT absorbance; at 2 µM; active compounds read high
[4] = inhibition of 3D7 malaria parasite growth – strain 3D7 (AID 2306);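 further: 0% = DMSO wells and 100% = chloroquine plus artemisinin control wells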; conditions: P. falciparum 3D7 erythrocytic growth, LDH absorbance, 72 h; at 2 µM; active compounds read high
[5] = molecular target: Calcium-dependent protein kinase 1 (Plasmodium falciparum (isolate 3D7)) (UniProt P62344); experiment: PfCDPK1 kinase inhibitors, biochemical, TCAMS library (AID 1159585; cut-off not given, nearly all actives have IC50 up to about 0.98 µM;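 further: inhibitors leave more ATP so luminescence rises with inhibition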); conditions: recombinant PfCDPK1, Kinase-Glo ATP depletion luminescence
[6] = molecular target: Plasmodium falciparum protein kinase 6 (PK6, PF3D7_1337100) (UniProt Q8IDW1); experiment: PfPK6 kinase inhibitors, biochemical, TCAMS library (AID 1159586); conditions: recombinant PfPK6, Kinase-Glo ATP depletion luminescence
[7] = molecular target: Protein kinase 7 (PK7), Plasmodium falciparum 3D7 (PF3D7_0213400) (UniProt Q7YTF7); experiment: inhibition of Plasmodium PK7 catalytic activity – biochemical, TCAMS antimalarial set, Kinase-Glo luminescence (AID 1159587); conditions: recombinant PfPK7, Kinase-Glo ATP depletion luminescence
[8] = molecular target: Calcium-dependent protein kinase 4 (Plasmodium falciparum (isolate 3D7)) (UniProt Q8IBS5); experiment: PfCDPK4 kinase inhibitors, biochemical, TCAMS library (AID 1159588; cut-off not given, nearly all actives have IC50 up to about 0.91 µM); conditions: recombinant PfCDPK4, Kinase-Glo ATP depletion luminescence
Calcium-dependent protein kinase 4 (Plasmodium falciparum (isolate 3D7)), sequence (Q8IBS5 whole entry, looked up): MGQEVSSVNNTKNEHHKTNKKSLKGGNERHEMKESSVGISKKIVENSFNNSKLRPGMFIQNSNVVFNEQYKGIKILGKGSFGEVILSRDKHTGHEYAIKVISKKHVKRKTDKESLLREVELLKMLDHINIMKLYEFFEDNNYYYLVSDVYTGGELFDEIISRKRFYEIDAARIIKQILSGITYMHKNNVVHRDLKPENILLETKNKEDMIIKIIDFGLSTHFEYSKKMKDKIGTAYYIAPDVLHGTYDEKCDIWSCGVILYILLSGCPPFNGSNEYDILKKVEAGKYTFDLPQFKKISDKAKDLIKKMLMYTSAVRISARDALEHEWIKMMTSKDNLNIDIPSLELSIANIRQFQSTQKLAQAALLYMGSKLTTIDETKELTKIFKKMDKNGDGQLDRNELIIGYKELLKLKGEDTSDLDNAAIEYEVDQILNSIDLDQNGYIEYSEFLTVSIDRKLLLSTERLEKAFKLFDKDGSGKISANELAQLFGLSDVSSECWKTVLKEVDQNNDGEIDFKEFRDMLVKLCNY

Protein kinase 7 (PK7), Plasmodium falciparum 3D7 (PF3D7_0213400), sequence (Q7YTF7 1-343): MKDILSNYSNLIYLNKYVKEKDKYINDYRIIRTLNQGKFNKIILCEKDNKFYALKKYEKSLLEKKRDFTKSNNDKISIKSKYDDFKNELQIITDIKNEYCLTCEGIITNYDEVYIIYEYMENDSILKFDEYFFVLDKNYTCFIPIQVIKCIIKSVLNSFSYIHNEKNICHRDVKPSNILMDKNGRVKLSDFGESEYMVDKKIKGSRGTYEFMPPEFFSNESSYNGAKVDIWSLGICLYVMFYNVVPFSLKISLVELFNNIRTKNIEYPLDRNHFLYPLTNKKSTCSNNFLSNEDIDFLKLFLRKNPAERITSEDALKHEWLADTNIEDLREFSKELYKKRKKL
L-lactate dehydrogenase (Plasmodium falciparum (isolate CDC / Honduras)), sequence (Q27743 whole entry, looked up): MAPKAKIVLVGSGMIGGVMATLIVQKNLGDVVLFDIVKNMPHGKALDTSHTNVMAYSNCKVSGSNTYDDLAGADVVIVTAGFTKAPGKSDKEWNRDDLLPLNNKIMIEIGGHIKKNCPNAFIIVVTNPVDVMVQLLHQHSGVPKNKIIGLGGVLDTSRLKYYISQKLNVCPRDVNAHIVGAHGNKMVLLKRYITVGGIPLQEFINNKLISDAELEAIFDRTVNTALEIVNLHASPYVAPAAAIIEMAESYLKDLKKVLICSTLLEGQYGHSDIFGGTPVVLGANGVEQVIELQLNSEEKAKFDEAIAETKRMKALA
Plasmodium falciparum protein kinase 6 (PK6, PF3D7_1337100), sequence (Q8IDW1 1-305): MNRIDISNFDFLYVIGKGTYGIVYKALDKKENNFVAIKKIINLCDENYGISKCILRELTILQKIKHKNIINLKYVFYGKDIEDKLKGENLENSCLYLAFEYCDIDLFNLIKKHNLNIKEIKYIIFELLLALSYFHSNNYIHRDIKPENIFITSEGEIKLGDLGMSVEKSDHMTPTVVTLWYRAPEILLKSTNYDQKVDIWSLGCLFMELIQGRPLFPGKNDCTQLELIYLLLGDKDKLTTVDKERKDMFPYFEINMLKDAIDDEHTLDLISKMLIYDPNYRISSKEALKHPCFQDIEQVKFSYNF
Calcium-dependent protein kinase 1 (Plasmodium falciparum (isolate 3D7)), sequence (P62344 whole entry, looked up): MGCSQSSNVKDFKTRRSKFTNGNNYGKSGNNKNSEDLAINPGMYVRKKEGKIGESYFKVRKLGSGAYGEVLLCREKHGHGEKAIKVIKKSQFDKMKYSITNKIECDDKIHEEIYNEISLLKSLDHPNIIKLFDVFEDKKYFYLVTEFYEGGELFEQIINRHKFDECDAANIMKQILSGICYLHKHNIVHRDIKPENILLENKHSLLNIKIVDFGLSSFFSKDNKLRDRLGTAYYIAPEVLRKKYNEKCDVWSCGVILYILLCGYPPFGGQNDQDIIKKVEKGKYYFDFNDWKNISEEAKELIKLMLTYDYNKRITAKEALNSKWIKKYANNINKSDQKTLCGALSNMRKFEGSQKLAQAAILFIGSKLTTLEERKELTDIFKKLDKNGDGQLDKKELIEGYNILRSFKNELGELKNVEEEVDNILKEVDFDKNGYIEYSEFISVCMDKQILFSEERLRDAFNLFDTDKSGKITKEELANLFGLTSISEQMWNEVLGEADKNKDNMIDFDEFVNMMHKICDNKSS

Structure (SMILES)	growth inhibition [1]	inhibition [2]	inhibition [3]	growth inhibition [4]	outcome [5]	outcome [6]	outcome [7]	outcome [8]
C=CCOC(=O)N1CCC(CNCc2cccc(-c3ccc(-c4nc5ccc(C(F)(F)F)cc5[nH]4)cc3)c2)C1 (configuration not stated)	96% (active)	28%	-3%	102% (active)	inactive	inactive	inactive	inactive
Cc1cc2c(cc1Cl)N(C(=O)Nc1cc(F)cc(-c3cncnc3)c1)CC2	59% (active)	-4%	-6%	96% (active)	inactive	inactive	inactive	inactive
O=[N+]([O-])c1nc(Br)n(Cc2ccc(Cl)cc2)n1	95% (active)	-3%	-1%	96% (active)	inactive	inactive	inactive	inactive
Cc1nc(Nc2ccc(F)cc2)nc(N2CCc3ccccc3C2C)c1CO (configuration not stated)	95% (active)	-9%	-4%	101% (active)	inactive	inactive	inactive	inactive
COc1cc2c(cc1C(F)(F)F)N(C(=O)Nc1cc(-c3ccncc3)cc(-c3cccnc3)c1)CC2	50% (active)	64% (active)	7%	95% (active)	inactive	inactive	inactive	inactive
Cc1ccc2c(NC(=O)Nc3ccc(N(C)C)cc3)cc(C)nc2c1	20%	-6%	0%	98% (active)	inactive	inactive	inactive	inactive
COc1ccc(NC(=O)N2CCCN(CCCCCNC(=O)/C=C/c3ccc(C(F)(F)F)cc3)CC2)cc1Cl	-5%	21%	4%	93% (active)	inactive	inactive	inactive	inactive
CCCCCCN=C(N)c1ccc(OCCCCCOc2ccc(C(N)=NCCCCCC)cc2)cc1	98% (active)	55% (active)	-8%	97% (active)	inactive	inactive	inactive	inactive
Cc1cc(N2CCC(N(C)C)C2)nc(Nc2ccc(Cl)cc2)n1 (configuration not stated)	17%	11%	2%	99% (active)	inactive	inactive	inactive	inactive
CS(=O)(=O)c1ccc(-c2cc(C(F)(F)F)nc(N[C@@H]3CCCC[C@H]3OCc3ccccc3)n2)cc1	99% (active)	8%	5%	100% (active)	inactive	inactive	inactive	inactive
Cc1noc(C)c1-c1cccc(CNCc2cccc(-c3ccc(-c4nc5c(C)cccc5[nH]4)cc3)c2)c1	69% (active)	24%	6%	103% (active)	inactive	inactive	inactive	inactive
Nc1c2c(nc3ccc(NC(=O)c4ccc([N+](=O)[O-])cc4)cc13)CCCC2	72% (active)	19%	0%	102% (active)	inactive	inactive	inactive	inactive
COc1ccc(N2CCN(CCCCNC(=O)c3ccc(NC(=O)c4ccc(Cl)c(Cl)c4)cc3)CC2)c(OC)c1	98% (active)	23%	4%	101% (active)	inactive	inactive	inactive	inactive
Cc1ccc(N2CCN(CCCCNC(=O)c3ccc(NC(=O)c4ccc(Cl)cc4)cc3)CC2)c(C)c1	20%	30%	7%	95% (active)	inactive	inactive	inactive	inactive
CCOC(=O)c1[nH]c(-c2cccnc2)nc1NC(=S)NCc1ccccc1	100% (active)	10%	1%	101% (active)	inactive	inactive	inactive	inactive
CCn1c(SCc2ccc(F)cc2)nc2sc3c(c2c1=O)CCN(C)C3	81% (active)	2%	3%	95% (active)	inactive	inactive	inactive	inactive
CCCNC(=O)C1CCN(C(c2ccccc2)c2ccc(Cl)c(Cl)c2)CC1 (configuration not stated)	90% (active)	15%	1%	90% (active)	inactive	inactive	inactive	inactive
OC(CNCc1ccccc1OCc1ccccc1)c1cccc(I)c1 (configuration not stated)	100% (active)	2%	-1%	100% (active)	inactive	inactive	inactive	inactive
CC(C)(C)c1ccc2nc(-c3ccc(/C=C/C(=O)NC4CCN(Cc5ccccc5)CC4)cc3)[nH]c2c1	96% (active)	45%	-2%	101% (active)	inactive	inactive	inactive	inactive
COc1ccc(CCc2ccc(-c3c(C)[nH]c(C)c(Cl)c3=O)cc2)cc1OC	97% (active)	-5%	-7%	99% (active)	inactive	inactive	inactive	inactive

Structure (SMILES)	growth inhibition [1]	inhibition [2]	inhibition [3]	growth inhibition [4]	outcome [5]	outcome [6]	outcome [7]	outcome [8]
CCn1c(Sc2ccc([N+](=O)[O-])c(C#N)c2)nnc1-c1cccc(Cl)c1	22%	8%	2%	89% (active)	inactive	inactive	inactive	inactive
COc1cccc(OC)c1CN1CCC(N(C)CCCCCCCCN2CCC(OC(=O)Nc3ccccc3-c3ccccc3)CC2)CC1	100% (active)	100% (active)	1%	99% (active)	inactive	inactive	inactive	inactive
Cc1c(OC(C)C)nc2ccccc2c1C(=O)N[C@H](c1cccc(F)c1)C1CC1	34%	6%	3%	83% (active)	inactive	inactive	inactive	inactive
CCNc1cc(C(=O)N[C@@H](Cc2ccccc2)[C@H](O)CNCCc2cccc(C(F)(F)F)c2)cc(N2CCCC2=O)c1	93% (active)	7%	1%	96% (active)	inactive	inactive	inactive	inactive
COc1ccc(-c2ccc(NC(=O)c3ccc(C#N)cc3)cc2)cc1CN1CCCN(C)CC1	75% (active)	27%	-3%	99% (active)	inactive	inactive	inactive	inactive
Cc1ccc(C)c(NC(=O)NCCNc2ccnc(Nc3ccc(F)cc3)n2)c1	5%	21%	6%	97% (active)	inactive	inactive	inactive	inactive
O=C(Nc1ccc([N+](=O)[O-])cc1Br)c1cc2ccccc2nc1Cl	68% (active)	-4%	2%	97% (active)	inactive	inactive	inactive	inactive
COc1cc(Nc2ccc3cc(S(=O)(=O)N4CCCCC4C)ccc3n2)cc(OC)c1OC (configuration not stated)	78% (active)	-5%	-1%	88% (active)	inactive	inactive	inactive	inactive
COc1cc2c(cc1C=CC(=O)N1CCN(Cc3nc4sc(C)c(C)c4c(=O)[nH]3)CC1)OC(C)C2 (configuration not stated)	87% (active)	-1%	-9%	82% (active)	inactive	inactive	inactive	inactive
O=C(/C=C/c1ccc(Cl)c(Cl)c1)NCCCCCN1CCC(CCNC(=O)/C=C/c2ccc(Cl)c(Cl)c2)CC1	56% (active)	68% (active)	-5%	101% (active)	inactive	inactive	inactive	inactive
Cc1c(C(=O)NCc2ccncc2)sc2nc(-c3cccc([N+](=O)[O-])c3)cn12	29%	18%	-2%	97% (active)	inactive	inactive	inactive	inactive
COc1ccccc1CCNC(=O)c1cc(Br)cc(N2CCN(c3ccncc3)CC2)c1	32%	38%	4%	84% (active)	inactive	inactive	inactive	inactive
CN1CCN(Cc2nc(-c3ccc4c(Nc5ccc(F)c(O)c5)ccnc4c3)cs2)CC1	100% (active)	0%	7%	100% (active)	inactive	inactive	inactive	inactive
Cc1cccc2[nH]c(-c3cccc(-c4ccc(NC(=O)NC(C)C)cc4)c3)nc12	44%	30%	-2%	98% (active)	inactive	inactive	inactive	inactive
COc1ccc(C(=O)NC(c2ccc(Cl)cc2Cl)c2cc(Cl)c3cccnc3c2O)cc1 (configuration not stated)	48%	46%	2%	84% (active)	inactive	inactive	inactive	inactive
Cc1nc(-c2cccc3c(NC(=O)N4CCc5cc6nccc(N7CCN(C)CC7)c6cc54)cccc23)no1	97% (active)	45%	2%	100% (active)	inactive	inactive	inactive	inactive
CCc1cc(OC)c(C(=O)NC2CCN(C[C@H](O)c3ccnc4ccc(OC)cc34)CC2)cc1Br	56% (active)	6%	2%	98% (active)	inactive	inactive	inactive	inactive
O=C(NC1CCCCC1)c1csc(C2CCCN(C(=O)c3ccc(O)c(-c4cccc(C(F)(F)F)c4)c3)C2)n1 (configuration not stated)	85% (active)	8%	5%	96% (active)	inactive	inactive	inactive	inactive
COc1ccc(CNC2CCN(C)CC2)cc1-c1ccc(S(=O)(=O)NC2CCC2)cc1	76% (active)	58% (active)	1%	98% (active)	inactive	inactive	inactive	inactive
